Outcome and AC50 data for four compounds are collected here from PubChem BioAssay (EPA / NIEHS).

Records with an inconclusive call do not appear. Calls of active or inactive are those of the source. How the source made its calls, unless noted: active means hit-call score of the fitted dose curve at least 0.9, where 1 is the maximum; inactive means score below 0.9.

A short description of test [1]: ACEA_ER_80hr: ACEA Biosciences xCELLigence Real-Time Cell Analysis on Estrogen Receptor Agonism for Proliferation (AID 2282667; active means hit-call score of the fitted dose curve at least 0.9, where 1 is the maximum). To be noted: T47D proliferation, impedance (xCELLigence), 80 h. Summed up: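 Real-time impedance growth kinetics of human T-47D breast cells read 80 h after dosing, gain-of-signal fitted relative to DMSO. Compounds: 1:4 serial series, top final concentration 100 uM, n = 2.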

Test [2] in a line: ATG_CRE_CIS: Attagene CIS-FACTORIAL HepG2 Assay for human cAMP Responsive Element (CRE) binding protein 3 (AID 2282926). To be noted: HepG2 CRE cis-reporter, Attagene multiplexed mRNA; actives raise or lower the signal. A digest of the protocol:
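Multiplexed transcription-unit reporters transfected into HepG2; 24 h dosing; RT-PCR/capillary electrophoresis fluorescence read-out; bidirectional fit vs DMSO.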

In test [3] the target is CCAAT/enhancer-binding protein beta (Homo sapiens) (UniProt P17676). Kind of test: ATG_C_EBP_CIS: Attagene CIS-FACTORIAL HepG2 Assay for human CCAAT/Enhancer Binding Protein (C/EBP) beta (AID 2282927). To be noted: HepG2 Attagene cis-factorial transcription factor reporter; actives raise or lower the signal. Summed up: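 Endogenous C/EBPb-driven reporter transcripts measured in transfected human HepG2 cells at 24 h via RT-PCR and capillary electrophoresis of labelled fragments. Activity fitted in both directions relative to DMSO baseline.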
CCAAT/enhancer-binding protein beta (Homo sapiens), sequence (P17676 whole entry, looked up, the tested form may be a part): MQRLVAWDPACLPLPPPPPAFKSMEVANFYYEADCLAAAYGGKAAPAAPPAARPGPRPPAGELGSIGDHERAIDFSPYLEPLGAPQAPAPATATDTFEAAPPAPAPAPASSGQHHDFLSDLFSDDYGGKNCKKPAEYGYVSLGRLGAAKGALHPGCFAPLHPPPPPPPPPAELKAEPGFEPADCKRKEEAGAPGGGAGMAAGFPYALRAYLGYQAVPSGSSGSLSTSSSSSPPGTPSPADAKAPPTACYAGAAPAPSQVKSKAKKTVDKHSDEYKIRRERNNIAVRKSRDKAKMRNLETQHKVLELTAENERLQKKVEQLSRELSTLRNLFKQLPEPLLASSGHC

Test [4] is described as follows: ATG_CMV_CIS: Attagene CIS-FACTORIAL HepG2 Assay for human CMV (Internal Marker) (AID 2282928).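 Further: endpoint acts as a background internal control marker rather than a target.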 As to conditions: HepG2 CMV promoter reporter, transcription factor profiling; actives raise or lower the signal. Summed up: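 Cell system: HepG2, transiently transfected multiple reporter units under cis promoters. Exposure: 24 h. Detection: RT-PCR, FAM labeling, HpaI digestion, capillary electrophoresis. Analysis: bidirectional, DMSO baseline.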

The nature of test [5]: ATG_DR4_LXR_CIS: Attagene CIS-FACTORIAL HepG2 Assay for human Liver X Receptor (LXR), DR4 submotif (AID 2282929). To be noted: HepG2 Attagene DR4 cis-reporter, mRNA transcription; actives raise or lower the signal. Summed up:
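The endpoint is DR4-element-driven reporter transcripts after 24 h chemical exposure of transfected HepG2 cells. These were measured via RT-PCR and capillary electrophoresis, and gain or loss of signal was fitted relative to DMSO controls.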

Test [6] concerns the target Aryl hydrocarbon receptor (Homo sapiens) (UniProt P35869). The experiment in a line: ATG_Ahr_CIS: Attagene CIS-FACTORIAL HepG2 Assay for human Aryl Hydrocarbon Receptor (Ahr) (AID 2282930). To be noted: HepG2 AhR cis-factorial reporter transcription; actives raise or lower the signal. Summed up: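 Reporter mRNA levels, quantified by RT-PCR and fluorescent capillary electrophoresis, reflect endogenous AhR transcriptional activity in HepG2 cells carrying transfected cis-promoter reporter constructs. Readout at 24 h post-dose; gain or loss fitted against DMSO baseline.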

The nature of test [7]: ATG_AP_1_CIS: Attagene CIS-FACTORIAL HepG2 Assay for human Activator Protein 1 (AP-1) (AID 2282931). As to conditions: HepG2 Attagene cis-factorial AP-1 reporter mRNA; actives raise or lower the signal. A digest of the protocol: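 Readout is reporter transcript level from endogenous transcription factor activity, quantified by RT-PCR with fluorescent primer extension and capillary electrophoresis. Transiently transfected HepG2 cells, 24 h exposure. Curves fitted both directions versus DMSO.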

Test [8] is described as follows: ATG_AP_2_CIS: Attagene CIS-FACTORIAL HepG2 Assay for human Activator Protein 2 (AP-2) (AID 2282932). As to conditions: HepG2 AP-2 cis-reporter, Attagene transcription factor profiling; actives raise or lower the signal. A digest of the protocol:
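Step one: transient transfection of HepG2 with reporter transcription units. Step two: 24 h chemical exposure. Step three: RNA extraction, RT-PCR, labelled fragment analysis by capillary electrophoresis; DMSO serves as baseline.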

In test [9] the target is Retinoic acid receptor alpha (Homo sapiens) (UniProt P10276). Kind of test: ATG_DR5_RAR_CIS: Attagene CIS-FACTORIAL HepG2 Assay for human Retinoic Acid Receptor Alpha (RARE), DR5 submotif (AID 2282934). To be noted: HepG2 Attagene cis-factorial RARE DR5 reporter, mRNA; actives raise or lower the signal. A digest of the protocol: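 Reporter transcripts from a DR5-regulated unit, measured via RT-PCR plus capillary electrophoresis, reflect endogenous RAR activity in transiently transfected human HepG2 liver cells. Exposure lasted 24 h; gain or loss of signal scored against DMSO.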
Retinoic acid receptor alpha (Homo sapiens), sequence (P10276 whole entry, looked up): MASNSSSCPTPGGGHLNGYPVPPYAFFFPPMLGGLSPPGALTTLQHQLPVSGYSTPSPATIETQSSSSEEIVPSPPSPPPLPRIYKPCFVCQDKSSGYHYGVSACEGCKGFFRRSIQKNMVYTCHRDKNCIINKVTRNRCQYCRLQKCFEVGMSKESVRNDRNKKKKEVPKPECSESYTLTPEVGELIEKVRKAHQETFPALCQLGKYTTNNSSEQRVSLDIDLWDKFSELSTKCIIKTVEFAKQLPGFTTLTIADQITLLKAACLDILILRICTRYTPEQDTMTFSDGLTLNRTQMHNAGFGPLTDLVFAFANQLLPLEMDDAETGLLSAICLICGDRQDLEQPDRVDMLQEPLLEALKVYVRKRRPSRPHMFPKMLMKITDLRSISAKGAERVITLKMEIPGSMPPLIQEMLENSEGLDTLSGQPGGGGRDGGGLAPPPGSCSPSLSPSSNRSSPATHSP

Test [10] has as its target Transcription factor E2F1 (Homo sapiens) (UniProt Q01094). Kind of test: ATG_E2F_CIS: Attagene CIS-FACTORIAL HepG2 Assay for human E2F Transcription Factor 1 (AID 2282935). To be noted: HepG2 Attagene cis-reporter, E2F reporter RNA transcripts; actives raise or lower the signal. A digest of the protocol:
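Total RNA from 24 h-treated, reporter-transfected HepG2 cells undergoes DNase I treatment, oligo(dT) reverse transcription, PCR and 6-FAM primer extension before capillary electrophoresis.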

A short description of test [11]: ATG_E_Box_CIS: Attagene CIS-FACTORIAL HepG2 Assay for human Enhancer Box (E-box) (AID 2282936). As to conditions: HepG2 E-box cis-reporter transcription, actives raise or lower the signal. Summed up: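 DMSO served as negative control and baseline for bidirectional fitting. Human hepatoma HepG2 cells, transiently transfected with cis-reporter constructs, were dosed 24 h; reporter mRNA read by RT-PCR and capillary electrophoresis.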

Test [12] can be described thus: ATG_M_61_CIS: Attagene CIS-FACTORIAL HepG2 Assay for M61 Transcription Factor (Internal Marker) (AID 2282937). As to conditions: HepG2 Attagene CIS-FACTORIAL M61 internal marker reporter; actives raise or lower the signal. Summed up: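 Readout is reporter mRNA by RT-PCR, fluorescent primer extension and capillary electrophoresis, with gain or loss fitted relative to DMSO. Transfected HepG2 cells carrying endogenous-TF-driven cis reporters were exposed to chemicals for 24 hours.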

Test [13] in a line: ATG_EGR_CIS: Attagene CIS-FACTORIAL HepG2 Assay for human Early Growth Response 1 (EGR1) (AID 2282938). To be noted: HepG2 Attagene CIS-FACTORIAL EGR reporter mRNA; actives raise or lower the signal. Summed up: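 After 24 h compound exposure, RNA from reporter-transfected HepG2 cells was reverse-transcribed, PCR-amplified, fluorescently labelled and resolved by capillary electrophoresis. EGR1 reporter transcript changes, up or down, were fitted against DMSO, reflecting endogenous transcription-factor activity.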

Test [14] is described as follows: ATG_M_19_CIS: Attagene CIS-FACTORIAL HepG2 Assay for M19 Transcription Factor (Internal Marker) (AID 2282939). To be noted: HepG2 Attagene CIS-FACTORIAL M19 internal marker reporter; actives raise or lower the signal. Summed up: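 Internal marker readout, fitted in both directions against DMSO, from HepG2 cells carrying transfected cis-element reporter constructs; RT-PCR and capillary electrophoresis of reporter mRNA after 24 h exposure.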

The nature of test [15]: ATG_Ets_CIS: Attagene CIS-FACTORIAL HepG2 Assay for human Erythroblast Transformation Specific (ETS) (AID 2282941). As to conditions: HepG2 ETS cis-reporter transcription, actives raise or lower the signal. Summed up:
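After transient cis-reporter transfection, HepG2 cells receive test chemical for 24 h. Reporter mRNA levels, measured by RT-PCR and capillary electrophoresis fluorescence, are analysed bidirectionally relative to the DMSO baseline.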

Test [16] concerns the target Hepatocyte nuclear factor 3-beta (Homo sapiens) (UniProt Q9Y261). Kind of test: ATG_FoxA2_CIS: Attagene CIS-FACTORIAL HepG2 Assay for human Forkhead box A2 (FOXA2) (AID 2282942). As to conditions: HepG2 cis-reporter transcription factor activity, 24 h; actives raise or lower the signal. A digest of the protocol:
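Endogenous transcription factor activity is captured via cis-element-driven reporter transcripts in transfected HepG2. Total RNA taken at 24 h post-dosing; labelled RT-PCR products resolved by capillary electrophoresis. Gain or loss fitted versus DMSO.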

Test [17] can be described thus: ATG_FoxO_CIS: Attagene CIS-FACTORIAL HepG2 Assay for human Forkhead box O (FoxO) (AID 2282943). As to conditions: HepG2 Attagene cis-reporter, FoxO element, mRNA; actives raise or lower the signal. A digest of the protocol: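 Endogenous transcription factor activity read from multiplexed cis-promoter reporter transcripts in transiently transfected HepG2, 24 h after dosing. Reporter RNA measured via RT-PCR plus capillary electrophoresis of FAM-labeled products; gain or loss relative to DMSO.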

A short description of test [18]: ATG_GATA_CIS: Attagene CIS-FACTORIAL HepG2 Assay for human GATA Binding Protein (AID 2282944). As to conditions: HepG2 GATA cis-element reporter, Attagene multiplex mRNA; actives raise or lower the signal. Summed up:
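Reporter transcripts from a GATA cis-regulated unit, among multiplexed reporters in transfected HepG2 cells, were measured by RT-PCR with capillary electrophoresis after 24 h dosing. Induction or loss scored relative to DMSO.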

Test [19] is described as follows: ATG_ERE_CIS: Attagene CIS-FACTORIAL HepG2 Assay for Estrogen Response Element (ERE) (AID 2282940). To be noted: HepG2 ERE cis-reporter, Attagene RNA transcript; actives raise or lower the signal. A digest of the protocol: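 After 24 h compound treatment, RNA from transfected HepG2 cells was reverse-transcribed, reporter cDNA PCR-amplified, FAM-labelled, HpaI-cut and resolved by capillary electrophoresis. ERE-driven cis reporter transcripts reflect endogenous factors; gain or loss scored against DMSO.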

Test [20] in a line: ATG_BRE_CIS: Attagene CIS-FACTORIAL HepG2 Assay for human Bone Morphogenetic Protein (BMP) Response Element (BRE) (AID 2282933). As to conditions: HepG2 BMP response element reporter, Attagene transcription factor profiling; actives raise or lower the signal. A digest of the protocol:
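Endogenous transcription factor activity read in transiently transfected HepG2 cells after 24 h chemical exposure. Bidirectional curve fitting against DMSO; readout is reporter transcript level by RT-PCR with capillary electrophoresis of labelled products.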

As a reminder, the AC50 is the concentration at which the activity in the assay is half-maximal.

Transcription factor E2F1 (Homo sapiens), sequence (Q01094 whole entry, looked up): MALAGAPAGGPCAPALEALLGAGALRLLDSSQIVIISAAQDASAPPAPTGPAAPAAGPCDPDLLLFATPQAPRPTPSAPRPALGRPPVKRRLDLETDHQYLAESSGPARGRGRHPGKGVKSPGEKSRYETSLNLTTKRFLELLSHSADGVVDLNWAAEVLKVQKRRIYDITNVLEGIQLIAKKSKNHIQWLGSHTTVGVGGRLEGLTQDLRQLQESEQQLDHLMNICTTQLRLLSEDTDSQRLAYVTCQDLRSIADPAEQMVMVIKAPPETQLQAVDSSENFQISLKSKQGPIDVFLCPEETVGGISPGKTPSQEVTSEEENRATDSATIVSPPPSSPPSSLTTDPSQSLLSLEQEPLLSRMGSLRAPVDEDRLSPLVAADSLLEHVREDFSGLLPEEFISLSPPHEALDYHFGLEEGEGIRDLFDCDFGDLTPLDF
Hepatocyte nuclear factor 3-beta (Homo sapiens), sequence (Q9Y261 whole entry, looked up): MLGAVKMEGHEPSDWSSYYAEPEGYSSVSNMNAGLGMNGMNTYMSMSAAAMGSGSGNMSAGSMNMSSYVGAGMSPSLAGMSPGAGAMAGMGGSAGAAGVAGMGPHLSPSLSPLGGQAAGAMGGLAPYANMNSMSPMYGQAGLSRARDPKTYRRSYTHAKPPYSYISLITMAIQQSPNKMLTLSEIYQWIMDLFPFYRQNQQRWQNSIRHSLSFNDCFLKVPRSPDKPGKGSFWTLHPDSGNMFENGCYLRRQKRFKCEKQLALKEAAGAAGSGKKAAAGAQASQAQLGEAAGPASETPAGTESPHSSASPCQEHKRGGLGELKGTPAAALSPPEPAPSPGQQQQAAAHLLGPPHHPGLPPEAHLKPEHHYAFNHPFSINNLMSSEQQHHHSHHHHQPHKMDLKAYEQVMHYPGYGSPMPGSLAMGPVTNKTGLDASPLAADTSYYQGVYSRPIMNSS
Aryl hydrocarbon receptor (Homo sapiens), sequence (P35869 whole entry, looked up): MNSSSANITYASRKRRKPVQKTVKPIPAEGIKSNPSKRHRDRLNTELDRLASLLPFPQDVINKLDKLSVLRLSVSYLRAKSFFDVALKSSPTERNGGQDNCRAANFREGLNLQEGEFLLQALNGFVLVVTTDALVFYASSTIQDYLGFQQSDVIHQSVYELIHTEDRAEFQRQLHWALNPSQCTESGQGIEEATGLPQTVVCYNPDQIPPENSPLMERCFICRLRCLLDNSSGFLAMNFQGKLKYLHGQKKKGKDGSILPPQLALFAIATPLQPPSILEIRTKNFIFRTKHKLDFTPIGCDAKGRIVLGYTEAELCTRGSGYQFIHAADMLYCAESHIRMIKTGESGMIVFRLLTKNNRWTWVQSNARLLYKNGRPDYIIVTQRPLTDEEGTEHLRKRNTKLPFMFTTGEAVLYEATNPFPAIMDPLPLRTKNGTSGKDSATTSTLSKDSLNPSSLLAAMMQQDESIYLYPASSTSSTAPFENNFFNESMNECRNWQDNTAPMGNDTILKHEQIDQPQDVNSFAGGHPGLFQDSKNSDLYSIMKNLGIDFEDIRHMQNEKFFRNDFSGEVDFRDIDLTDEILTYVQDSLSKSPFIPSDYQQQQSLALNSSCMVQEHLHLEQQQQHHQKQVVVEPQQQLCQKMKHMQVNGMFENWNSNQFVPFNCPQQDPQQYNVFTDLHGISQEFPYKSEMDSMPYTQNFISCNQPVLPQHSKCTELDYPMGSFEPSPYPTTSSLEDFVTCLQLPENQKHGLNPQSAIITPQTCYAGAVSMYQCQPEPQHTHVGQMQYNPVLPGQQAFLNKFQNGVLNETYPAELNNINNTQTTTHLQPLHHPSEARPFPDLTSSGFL

Turning to `CC(=O)c1ccccc1O`, the compound was called inactive in test [1], in [2], in test [3], in [4], in [5] and in [6]. The result in test [7], in [8], in test [9], in test [10], in test [11] and in test [12] was inactive. The outcome in [13], in test [14], in [15], in test [16], in test [17] and in [18] was inactive.

As to `C=C1C[C@H]2[C@@H]3C=C(C)C4=CC(=O)CC[C@]4(C)[C@H]3CC[C@]2(C)[C@@]1(OC(C)=O)C(C)=O`, the AC50 in test [1] is 0.00363 µM (active); in [5], 99.7 µM (active); in test [7] it was 63 µM (active); in [11], 97.6 µM (active); in test [13], 52.3 µM (active); in test [17], 93.7 µM (active). Also, in test [18], the half-maximal activity concentration (AC50) was 93.6 µM (active). The compound was called inactive in [2], in test [3], in test [4], in [6], in test [8] and in test [9]. Also, the call in [10], in test [12], in [14], in test [19], in test [15] and in test [16] was inactive.

In the case of `CC1CCC(C(C)(C)S)C(=O)C1` (centres undefined), the compound was classed as inactive in test [1], in test [2], in test [3], in test [4], in test [5] and in test [6]. Besides, the compound was called inactive in test [7], in [8], in [9], in test [10], in [11] and in [12]. Moreover, the compound was classed as inactive in test [13], in [14], in [19], in [15], in [16] and in test [17]. Also, the call in [18] was inactive.

As for `O=C(O)C(F)(F)C(F)(F)C(F)(F)C(F)(F)C(=O)O`, the compound was called inactive in test [1], in test [2], in [3], in [4], in test [5] and in test [6]. Further, the call in [7], in [8], in test [20], in test [10], in test [11] and in test [12] was inactive. Also, the outcome in test [13], in [14], in [19], in test [15], in test [16] and in [18] was inactive.
